Reference: the supplement of paper PMC10849652
Targets with a hit are over-represented here; the source holds about 8,800 in all. About 0.5% of all pairs of compound and target were hits. A number with no mark means an inactive call.

Legend:
Assay in all cases: log2 fold change, soluble protein after heating vs DMSO (PISA); higher = thermal stabilisation; K562 lysate, 10 uM; active = over 0.2 and 3.5 SD of the protein, either way, in both replicates (recomputed)
[1] = compound: Cc1cn(-c2cc(NC(=O)c3ccc(C)c(Nc4nccc(-c5cccnc5)n4)c3)cc(C(F)(F)F)c2)cn1 [nilotinib]
Summary of the method: (§1)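 Quantification was by TMTpro 16plex LC-MS/MS with equalised channel sums, applied to the supernatant after 21,000xg for 90 min. Samples were crude K562 extract at 1 mg/mL protein in PBS pH 7.4 with 1 mM MgCl2, treated with 10 μM compound for 30 min, heated for 3 min across 48°C-58°C, pooled and brought to 0.5% NP-40 at 4°C. Values are log-two fold changes in thermal stability relative to solvent controls, from duplicates.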

[2] = compound: Cc1nc(Nc2n[nH]c3c2CN(C(=O)N[C@H](CN(C)C)c2ccccc2)C3(C)C)c2sccc2n1
Summary of the method: as §1

[3] = compound: Cc1nc(Nc2ncc(C(=O)Nc3c(C)cccc3Cl)s2)cc(N2CCN(CCO)CC2)n1 [dasatinib]
Summary of the method: as §1

[4] = compound: Cc1ncc(-c2ccnc(Nc3ccc(S(C)(=O)=O)cc3)n2)n1C(C)C
Summary of the method: as §1

[5] = compound: Cn1cc(-c2ccc3c(c2)CCN3C(=O)Cc2cccc(C(F)(F)F)c2)c2c(N)ncnc21
Summary of the method: as §1

[6] = compound: Cn1cc(CNCC2CCN(c3ncc(C(=O)NO)cn3)CC2)c2ccccc21 [quisinostat]
Summary of the method: as §1

[7] = compound: Cn1cncc1[C@@](N)(c1ccc(Cl)cc1)c1ccc2c(c1)c(-c1cccc(Cl)c1)cc(=O)n2C [tipifarnib]
Summary of the method: as §1

[8] = compound: NC(=O)Nc1cc(-c2cccc(F)c2)sc1C(=O)N[C@H]1CCCNC1
Summary of the method: as §1

[9] = compound: NC(=O)c1cnc(N[C@@H]2CCCC[C@@H]2N)nc1Nc1cccc(-n2nccn2)c1
Summary of the method: as §1

[10] = compound: NCC(=O)Nc1ccc(-n2nc(C(F)(F)F)cc2-c2ccc3c(ccc4ccccc43)c2)cc1
Summary of the method: as §1

[11] = compound: O=C1NC(=O)C(c2cnc3ccccn23)=C1c1cn2c3c(cc(F)cc13)CN(C(=O)N1CCCCC1)CC2
Summary of the method: as §1

[12] = compound: c1cn2cc(-c3ccc4cn[nH]c4c3)nc(Nc3ccc(N4CCOCC4)cc3)c2n1 [entospletinib]
Summary of the method: as §1

[13] = compound: NC1(c2ccc(-c3nc4ccn5c(=O)[nH]nc5c4cc3-c3ccccc3)cc2)CCC1
Summary of the method: as §1

[14] = compound: O=C(CCCCCCC(=O)Nc1ccccc1)NO [vorinostat]
Summary of the method: as §1

[15] = compound: O=C(O)c1ccc2c(c1)nc(Nc1cccc(Cl)c1)c1ccncc12 [silmitasertib]
Summary of the method: as §1

Sequence of UniProt Q9BRD0 (Q9BRD0 whole entry, looked up): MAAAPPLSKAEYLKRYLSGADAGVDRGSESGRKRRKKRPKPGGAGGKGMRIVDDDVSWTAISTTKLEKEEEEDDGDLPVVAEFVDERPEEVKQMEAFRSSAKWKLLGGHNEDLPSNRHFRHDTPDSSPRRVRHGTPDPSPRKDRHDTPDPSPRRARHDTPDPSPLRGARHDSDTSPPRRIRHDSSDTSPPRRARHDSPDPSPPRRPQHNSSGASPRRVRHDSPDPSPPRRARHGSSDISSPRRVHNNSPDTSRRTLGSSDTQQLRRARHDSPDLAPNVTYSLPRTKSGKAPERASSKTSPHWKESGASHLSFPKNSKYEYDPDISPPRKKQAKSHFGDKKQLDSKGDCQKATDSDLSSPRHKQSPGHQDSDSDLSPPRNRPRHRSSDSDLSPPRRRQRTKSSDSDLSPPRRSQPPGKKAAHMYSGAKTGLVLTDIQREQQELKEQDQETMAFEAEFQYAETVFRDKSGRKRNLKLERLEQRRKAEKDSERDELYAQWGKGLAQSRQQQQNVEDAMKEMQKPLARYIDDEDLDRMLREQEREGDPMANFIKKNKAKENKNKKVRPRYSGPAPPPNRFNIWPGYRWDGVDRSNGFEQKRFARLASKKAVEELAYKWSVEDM
Sequence of UniProt P49589 (P49589 whole entry, looked up): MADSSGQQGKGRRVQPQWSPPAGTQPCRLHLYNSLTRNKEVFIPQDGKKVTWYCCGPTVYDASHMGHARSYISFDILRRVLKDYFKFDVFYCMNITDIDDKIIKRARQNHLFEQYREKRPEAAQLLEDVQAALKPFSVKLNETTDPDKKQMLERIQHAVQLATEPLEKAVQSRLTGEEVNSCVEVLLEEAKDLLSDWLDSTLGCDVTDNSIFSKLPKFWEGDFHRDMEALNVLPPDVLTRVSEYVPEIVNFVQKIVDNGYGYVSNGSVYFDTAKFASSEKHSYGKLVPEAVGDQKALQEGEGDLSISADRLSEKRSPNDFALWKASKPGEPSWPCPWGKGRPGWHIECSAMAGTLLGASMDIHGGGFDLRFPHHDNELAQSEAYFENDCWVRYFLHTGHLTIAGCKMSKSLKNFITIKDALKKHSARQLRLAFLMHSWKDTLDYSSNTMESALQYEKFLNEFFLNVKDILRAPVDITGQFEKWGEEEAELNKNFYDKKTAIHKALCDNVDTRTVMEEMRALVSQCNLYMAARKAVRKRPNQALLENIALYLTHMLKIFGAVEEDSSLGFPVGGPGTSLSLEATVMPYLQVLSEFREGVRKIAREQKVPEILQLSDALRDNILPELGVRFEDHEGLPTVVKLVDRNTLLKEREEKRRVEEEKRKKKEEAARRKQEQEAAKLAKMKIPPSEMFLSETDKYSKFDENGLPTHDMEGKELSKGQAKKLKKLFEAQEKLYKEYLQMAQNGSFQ
Sequence of UniProt A8MTT3 (A8MTT3 whole entry, looked up): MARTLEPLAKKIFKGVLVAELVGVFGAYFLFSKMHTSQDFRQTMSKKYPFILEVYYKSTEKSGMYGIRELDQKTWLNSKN
Sequence of UniProt P04632 (P04632 whole entry, looked up): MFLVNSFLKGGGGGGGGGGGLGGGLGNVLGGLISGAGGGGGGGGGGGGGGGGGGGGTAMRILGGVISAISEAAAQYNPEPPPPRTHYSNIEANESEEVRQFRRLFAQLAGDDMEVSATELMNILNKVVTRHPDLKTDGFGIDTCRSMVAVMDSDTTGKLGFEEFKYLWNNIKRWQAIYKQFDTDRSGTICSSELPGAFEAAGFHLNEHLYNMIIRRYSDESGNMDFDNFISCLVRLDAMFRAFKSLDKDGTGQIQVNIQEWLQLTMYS
Sequence of UniProt Q9UQ88 (Q9UQ88 whole entry, looked up): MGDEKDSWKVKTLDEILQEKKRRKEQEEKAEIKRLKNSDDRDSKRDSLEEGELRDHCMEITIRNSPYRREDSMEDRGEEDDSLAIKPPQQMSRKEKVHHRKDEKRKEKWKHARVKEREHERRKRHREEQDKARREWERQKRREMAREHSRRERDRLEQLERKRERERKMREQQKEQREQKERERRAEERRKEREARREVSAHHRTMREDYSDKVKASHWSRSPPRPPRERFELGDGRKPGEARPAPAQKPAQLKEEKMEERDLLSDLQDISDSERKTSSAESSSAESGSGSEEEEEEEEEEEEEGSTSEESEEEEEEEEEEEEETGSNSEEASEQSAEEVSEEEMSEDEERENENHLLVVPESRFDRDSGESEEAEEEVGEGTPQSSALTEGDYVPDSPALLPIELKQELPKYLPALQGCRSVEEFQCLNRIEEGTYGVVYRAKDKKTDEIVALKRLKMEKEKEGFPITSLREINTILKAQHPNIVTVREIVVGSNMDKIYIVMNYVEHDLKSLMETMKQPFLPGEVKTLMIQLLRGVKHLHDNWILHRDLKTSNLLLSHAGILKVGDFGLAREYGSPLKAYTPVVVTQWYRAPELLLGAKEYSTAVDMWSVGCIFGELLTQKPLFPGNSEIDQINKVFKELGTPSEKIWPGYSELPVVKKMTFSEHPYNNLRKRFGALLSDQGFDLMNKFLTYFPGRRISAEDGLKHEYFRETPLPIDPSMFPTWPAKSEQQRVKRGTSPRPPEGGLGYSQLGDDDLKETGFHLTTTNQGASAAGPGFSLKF
Sequence of UniProt Q8N5I9 (Q8N5I9 whole entry, looked up): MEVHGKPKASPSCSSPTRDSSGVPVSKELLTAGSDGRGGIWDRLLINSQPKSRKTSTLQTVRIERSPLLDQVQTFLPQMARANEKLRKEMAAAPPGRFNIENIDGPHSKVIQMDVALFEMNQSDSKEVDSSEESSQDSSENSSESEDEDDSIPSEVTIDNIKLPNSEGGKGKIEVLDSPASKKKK
Sequence of UniProt P24863 (P24863 whole entry, looked up): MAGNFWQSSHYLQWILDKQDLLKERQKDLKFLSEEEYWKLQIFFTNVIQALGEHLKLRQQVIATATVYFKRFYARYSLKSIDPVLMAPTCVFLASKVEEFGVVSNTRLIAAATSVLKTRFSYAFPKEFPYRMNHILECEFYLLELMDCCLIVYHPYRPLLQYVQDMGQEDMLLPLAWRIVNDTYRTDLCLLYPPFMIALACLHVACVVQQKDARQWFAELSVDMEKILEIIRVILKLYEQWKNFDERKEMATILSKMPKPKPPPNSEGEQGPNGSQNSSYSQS
Sequence of UniProt Q7Z3E2 (Q7Z3E2 whole entry, looked up): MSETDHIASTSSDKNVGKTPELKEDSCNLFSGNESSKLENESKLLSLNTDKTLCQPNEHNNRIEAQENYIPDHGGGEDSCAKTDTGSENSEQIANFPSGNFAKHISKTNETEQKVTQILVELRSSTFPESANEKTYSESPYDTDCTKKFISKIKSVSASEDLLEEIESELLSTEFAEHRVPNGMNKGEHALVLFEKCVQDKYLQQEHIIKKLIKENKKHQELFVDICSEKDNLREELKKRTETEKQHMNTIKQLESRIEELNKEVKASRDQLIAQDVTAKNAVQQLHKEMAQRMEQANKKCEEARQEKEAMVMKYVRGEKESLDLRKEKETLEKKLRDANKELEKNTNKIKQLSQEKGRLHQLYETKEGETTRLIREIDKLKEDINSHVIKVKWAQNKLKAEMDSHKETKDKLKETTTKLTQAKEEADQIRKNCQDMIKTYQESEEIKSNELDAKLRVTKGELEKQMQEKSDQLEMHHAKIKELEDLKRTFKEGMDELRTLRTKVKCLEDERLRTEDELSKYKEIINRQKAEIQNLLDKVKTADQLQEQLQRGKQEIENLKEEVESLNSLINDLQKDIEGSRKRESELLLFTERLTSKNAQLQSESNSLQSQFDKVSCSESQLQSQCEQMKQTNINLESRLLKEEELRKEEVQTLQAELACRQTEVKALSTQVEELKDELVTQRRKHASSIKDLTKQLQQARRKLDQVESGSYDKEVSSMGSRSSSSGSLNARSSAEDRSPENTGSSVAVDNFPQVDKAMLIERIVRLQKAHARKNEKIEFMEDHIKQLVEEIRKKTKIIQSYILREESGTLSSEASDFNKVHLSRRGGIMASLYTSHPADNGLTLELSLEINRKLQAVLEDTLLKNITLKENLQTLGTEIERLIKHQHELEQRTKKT
Sequence of UniProt P55210 (P55210 whole entry, looked up): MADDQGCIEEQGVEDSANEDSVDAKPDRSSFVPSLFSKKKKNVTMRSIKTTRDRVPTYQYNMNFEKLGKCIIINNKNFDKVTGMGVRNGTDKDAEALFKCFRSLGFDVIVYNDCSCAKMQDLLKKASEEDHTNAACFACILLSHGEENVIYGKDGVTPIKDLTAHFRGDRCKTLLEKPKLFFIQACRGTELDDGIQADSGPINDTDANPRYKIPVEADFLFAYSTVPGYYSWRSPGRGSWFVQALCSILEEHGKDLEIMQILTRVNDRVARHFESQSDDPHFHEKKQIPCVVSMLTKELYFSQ
Sequence of UniProt Q8IYX8 (Q8IYX8 whole entry, looked up): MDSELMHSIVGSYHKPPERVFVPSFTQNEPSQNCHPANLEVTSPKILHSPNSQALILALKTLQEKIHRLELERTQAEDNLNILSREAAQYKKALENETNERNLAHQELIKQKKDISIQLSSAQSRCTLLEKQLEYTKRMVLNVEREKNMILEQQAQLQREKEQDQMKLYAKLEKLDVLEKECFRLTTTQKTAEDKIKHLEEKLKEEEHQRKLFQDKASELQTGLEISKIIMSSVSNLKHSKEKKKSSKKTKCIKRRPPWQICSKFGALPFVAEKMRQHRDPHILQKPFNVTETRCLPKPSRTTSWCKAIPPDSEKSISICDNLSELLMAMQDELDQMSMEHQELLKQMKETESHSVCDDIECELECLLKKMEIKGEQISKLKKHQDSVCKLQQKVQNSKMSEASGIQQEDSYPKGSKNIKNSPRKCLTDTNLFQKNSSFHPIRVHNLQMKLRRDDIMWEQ
Sequence of UniProt P18859 (P18859 whole entry, looked up): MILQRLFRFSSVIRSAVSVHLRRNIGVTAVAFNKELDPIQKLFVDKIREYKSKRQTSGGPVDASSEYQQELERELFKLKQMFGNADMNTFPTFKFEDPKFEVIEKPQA
Sequence of UniProt Q12983 (Q12983 whole entry, looked up): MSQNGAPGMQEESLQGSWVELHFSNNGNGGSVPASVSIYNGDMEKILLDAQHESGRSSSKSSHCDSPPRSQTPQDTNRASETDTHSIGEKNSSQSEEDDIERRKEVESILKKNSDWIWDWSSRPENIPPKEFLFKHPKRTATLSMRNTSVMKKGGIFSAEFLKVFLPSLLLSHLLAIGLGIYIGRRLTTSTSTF

| Target | log2 fold change [1] | log2 fold change [2] | log2 fold change [3] | log2 fold change [4] | log2 fold change [5] | log2 fold change [6] | log2 fold change [7] | log2 fold change [8] | log2 fold change [9] | log2 fold change [10] | log2 fold change [11] | log2 fold change [12] | log2 fold change [13] | log2 fold change [14] | log2 fold change [15] |
| --- | --- | --- | --- | --- | --- | --- | --- | --- | --- | --- | --- | --- | --- | --- | --- |
| CHCHD7 isoform 4 (UniProt Q9BUK0) | -0.147 | 0.031 | -0.044 | -0.147 | 0.041 | -0.207 | -0.117 | 0.055 | -0.04 | -0.031 | -0.066 | 0.008 | – | – | – |
| CASP7 isoform 3 (UniProt P55210) | -0.042 | 0.01 | -0.091 | 0.05 | 0.226 | -0.016 | 0.049 | 0.022 | 0.106 | – | 0.01 | 0.063 | 0.063 | -0.254 | 0.113 |
| CDK11A (UniProt Q9UQ88) | -0.007 | 0.053 | -0.016 | 0.085 | -0.001 | -0.031 | -0.029 | 0.035 | -0.029 | – | -0.012 | – | -0.034 | -0.329 | 0.049 |
| BLOC1S6 (UniProt Q9UL45) | -0.073 | 0.036 | 0.093 | 0.093 | -0.008 | 0.042 | -0.063 | -0.049 | -0.023 | -0.022 | 0.011 | 0.046 | 0.096 | -0.386 (active) | 0.004 |
| CAPNS1 (UniProt P04632) | -0.007 | 0.027 | 0.035 | -0.002 | -0.014 | 0.078 | 0.017 | -0.077 | -0.05 | -0.08 | -0.039 | 0.033 | 0.01 | 0.07 | -0.007 |
| BRD2 isoform 2 (UniProt P25440) | 0.012 | 0.15 | 0.011 | -0.024 | -0.048 | -0.028 | -0.035 | 0.028 | -0.161 | 0.048 | 0.051 | 0.021 | -0.064 | 0.107 | 0.074 |
| CCDC186 (UniProt Q7Z3E2) | -0.046 | -0.056 | -0.014 | 0.03 | 0.043 | -0.03 | -0.01 | 0.033 | -0.017 | 0.052 | 0.012 | -0.01 | 0.001 | 0.005 | 0.057 |
| CHAC2 (UniProt Q8WUX2) | 0.004 | 0.043 | -0.022 | -0.024 | 0.036 | -0.066 | 0.041 | 0.019 | 0.017 | -0.158 | -0.012 | -0.052 | -0.027 | 0.066 | -0.02 |
| CCDC25 (UniProt Q86WR0) | 0.016 | -0.023 | -0.043 | -0.021 | -0.013 | -0.039 | 0.002 | 0 | 0.024 | 0.025 | -0.011 | 0.009 | -0.031 | 0.025 | -0.032 |
| CEP41 (UniProt Q9BYV8) | 0.001 | 0.034 | 0.043 | -0.008 | -0.077 | -0.068 | -0.027 | -0.128 | 0.066 | 0.002 | -0.152 | -0.017 | 0.076 | -0.558 (active) | -0.026 |
| CARS isoform 3 (UniProt P49589) | -0.019 | -0.007 | -0.024 | -0.007 | 0.012 | 0.048 | 0.007 | 0.004 | 0.001 | 0.018 | -0.049 | 0.008 | -0.01 | -0.254 (active) | 0.018 |
| ATP5PF isoform 2 (UniProt P18859) | 0.059 | 0.046 | 0.026 | 0.164 | -0.013 | 0.11 | 0.066 | -0.058 | -0.029 | -0.002 | 0.053 | -0.003 | -0.051 | 0.206 | -0.116 |
| BNIP3 (UniProt Q12983) | 0.037 | -0.077 | 0.014 | -0.002 | -0.02 | -0.219 | 0.05 | 0.061 | -0.018 | – | -0.048 | -0.031 | -0.007 | 0.066 | -0.08 |
| CDKN1C (UniProt P49918) | -0.054 | -0.035 | 0.083 | 0.094 | 0.055 | 0.091 | 0.037 | -0.091 | -0.101 | 0.124 | 0.134 | 0.048 | 0.04 | 0.058 | -0.029 |
| BUD13 (UniProt Q9BRD0) | -0.036 | 0.111 | -0.094 | 0 | 0.019 | -0.044 | 0.028 | -0.014 | – | – | 0.036 | -0.046 | -0.019 | 0.136 | 0.054 |
| CHD9 (UniProt Q3L8U1) | 0.209 | 0.125 | -0.124 | -0.279 | -0.109 | -0.029 | -0.017 | 0 | – | -0.018 | -0.012 | – | 0.032 | -0.111 | 0.075 |
| C9orf72 (UniProt Q96LT7) | 0.017 | -0.063 | -0.025 | 0.073 | 0.001 | -0.034 | -0.065 | -0.03 | 0.015 | – | -0.015 | -0.129 | -0.014 | 0.919 (active) | -0.045 |
| CEBPZOS (UniProt A8MTT3) | 0.069 | -0.01 | 0.053 | 0.024 | 0.044 | 0.02 | -0.017 | -0.039 | -0.004 | -0.113 | -0.025 | -0.037 | -0.008 | 0.082 | -0.004 |
| CCNC (UniProt P24863) | 0.013 | 0.035 | 0.04 | 0.202 | -0.017 | 0 | -0.049 | 0.048 | -0.007 | 0.159 | -0.092 | 0.029 | -0.029 | -0.001 | 0.338 |
| C12orf45 (UniProt Q8N5I9) | -0.026 | -0.003 | 0.019 | -0.017 | 0.035 | -0.019 | -0.014 | -0.015 | 0 | 0.063 | -0.027 | 0 | 0.024 | 0.012 | -0.059 |
| CEP57L1 (UniProt Q8IYX8) | 0.246 | -0.129 | 0 | -0.014 | 0.34 | -0.101 | -0.015 | 0.041 | – | – | -0.044 | -0.029 | 0.031 | -0.23 | 0.133 |
